Reference: PubChem BioAssay (EPA / NIEHS)
Values joined by “and” are separate entries in the source; they are usually repeats but may differ in a detail not shown here. Identical values can stand only once. Records with an inconclusive call do not appear. Some compounds were tested as several samples or in several runs, with calls that do not always agree. Active and inactive are the calls of the source. Rule for the calls, unless noted: active = hit-call score of the fitted dose curve at least 0.9, where 1 is the maximum; inactive = score below 0.9.

What was measured:
[1] = read-out: Interleukin-8 (IL8), CXCL8 (gene 3576); test: BSK_3C_IL8: BioMAP Diversity Plus: 3C Assay for Interleukin-8 (IL8) Biomarker Activity (AID 2283020); conditions: primary human endothelial cells (HUVEC); actives raise or lower the signal
Summary of the method: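 Using DMSO-treated wells as the baseline, bidirectional curve fitting was applied to ELISA-measured IL-8 from human umbilical vein endothelial cultures sampled 24 h after compound addition.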

[2] = read-out: Monokine induced gamma interferon (MIG), CXCL9 (gene 4283); test: BSK_3C_MIG: BioMAP Diversity Plus: 3C Assay for Monokine induced gamma interferon (MIG) Biomarker Activity (AID 2283021); conditions: primary human endothelial cells (HUVEC); actives raise or lower the signal;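 for AC50: MIG protein level measured by immunoassay in the treated endothelial cultures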
Summary of the method: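 ELISA-measured MIG in dosed HUVEC 3C cultures at 24 h, analysed by bidirectional fitting with DMSO defining baseline activity.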

[3] = BSK_3C_SRB: Viability Assessment in the BioMAP Diversity Plus: 3C Assay (AID 2283023); conditions: primary human endothelial cells (HUVEC);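 note: fitted both ways against DMSO so a hit may be signal rise or drop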
Summary of the method: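 HUVEC, 24 h post-dose; 10% TCA fix, 0.1% SRB stain, A560 nm. Bidirectional curve fit vs DMSO negative control.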

[4] = read-out: Matrix Metallopeptidase 1 (MMP1), MMP1 (gene 4312); test: BSK_BE3C_MMP1: BioMAP Diversity Plus: BE3C Assay for Matrix Metallopeptidase 1 (MMP1) Biomarker Activity (AID 2283024); conditions: primary human bronchial epithelial cells; actives raise or lower the signal
Summary of the method: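 In this multiplexed primary-cell system, human bronchial epithelium received chemicals for 24 h before an ELISA for MMP1. Values reflect bidirectional fits normalised to the DMSO baseline.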

[5] = BSK_3C_Vis: BioMAP Diversity Plus: 3C Assay for Morphology Visualization (AID 2283025); conditions: primary human endothelial cells (HUVEC);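 note: fitted both ways so gain or loss versus DMSO counts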;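 for AC50: light microscopy image of cell morphology used as background control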
Summary of the method: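 Light-microscopy morphology readout, 24 h exposure, human primary umbilical vein endothelium; analysed relative to DMSO with bidirectional fitting.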

[6] = BSK_4H_SRB: Viability Assessment in the BioMAP Diversity Plus: 4H Assay (AID 2283027); conditions: primary human endothelial cells (HUVEC);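 note: cells exposed to compound for 24 h before staining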;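 for AC50: curves fitted both ways versus DMSO so AC50 may be loss or gain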
Summary of the method: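 Cytotoxicity read-out in primary human endothelial cells: after 24 h compound exposure, cells were TCA-fixed (10%), stained with 0.1% SRB and absorbance taken at 560 nm. Values fitted in both directions relative to DMSO.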

[7] = read-out: Thrombomodulin, THBD (gene 7056); test: BSK_3C_Thrombomodulin: BioMAP Diversity Plus: 3C Assay for Thrombomodulin Biomarker Activity (AID 2283029); conditions: primary human endothelial cells (HUVEC); actives raise or lower the signal
Summary of the method: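 In a multiplexed primary-cell system, human umbilical vein endothelium received chemical and was assayed 24 h later for thrombomodulin by ELISA. Parallel cultures were SRB-stained (0.1% SRB after 10% TCA fixation, read at 560 nm) to flag cytotoxicity.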

[8] = read-out: Urokinase-type plasminogen activator receptor (uPAR), PLAUR (gene 5329); test: BSK_4H_uPAR: BioMAP Diversity Plus: 4H Assay for Urokinase-type plasminogen activator receptor (uPAR) Biomarker Activity (AID 2283030); conditions: primary human endothelial cells (HUVEC); actives raise or lower the signal
Summary of the method: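 HUVEC, 24 h post-dose; uPAR by ELISA; bidirectional fit vs DMSO baseline.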

[9] = read-out: Vascular endothelial growth factor receptor 2 (Homo sapiens) (UniProt P35968); test: BSK_4H_VEGFRII: BioMAP Diversity Plus: 4H Assay for Vascular endothelial growth factor receptor 2 (VEGFR2) Biomarker Activity (AID 2283031); conditions: primary human endothelial cells (HUVEC); actives raise or lower the signal;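 for AC50: cell-surface VEGFR2 protein level quantified by ELISA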
Summary of the method: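 HUVEC (human primary), 4H system; 24 h post-dose; VEGFRII by ELISA; bidirectional curve fit vs DMSO baseline; gain or loss of signal scored.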

[10] = read-out: Human Leukocyte Antigen - DR isotype (HLADR), HLA-DRA (gene 3122); test: BSK_BE3C_HLADR: BioMAP Diversity Plus: BE3C Assay for Human Leukocyte Antigen - DR isotype (HLADR) Biomarker Activity (AID 2283032); conditions: primary human bronchial epithelial cells; actives raise or lower the signal
Summary of the method: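 BioMAP BE3C format: human bronchial epithelium, 24 h compound treatment, ELISA detection of HLA-DR, with bidirectional analysis relative to DMSO.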

[11] = read-out: Vascular cell adhesion molecule 1 (VCAM1), VCAM1 (gene 7412); test: BSK_4H_VCAM1: BioMAP Diversity Plus: 4H Assay for Vascular cell adhesion molecule 1 (VCAM1) Biomarker Activity (AID 2283033); conditions: primary human endothelial cells (HUVEC); actives raise or lower the signal
Summary of the method: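 In this human endothelial (HUVEC) system, biomarker ELISA was run 24 h after compound addition, and total protein in parallel wells was assessed by SRB at 560 nm; DMSO served as negative control.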

[12] = read-out: Interferon-gamma inducible Protein 10 (IP10), CXCL10 (gene 3627); test: BSK_BE3C_IP10: BioMAP Diversity Plus: BE3C Assay for Interferon-gamma inducible Protein 10 (IP10) Biomarker Activity (AID 2283034); conditions: primary human bronchial epithelial cells; actives raise or lower the signal
Summary of the method: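 BE3C cells (human bronchial epithelial, primary); 24 h exposure; ELISA for IP-10; DMSO-referenced bidirectional fit.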

[13] = read-out: Monokine induced gamma interferon (MIG), CXCL9 (gene 4283); test: BSK_BE3C_MIG: BioMAP Diversity Plus: BE3C Assay for Monokine induced gamma interferon (MIG) Biomarker Activity (AID 2283035); conditions: primary human bronchial epithelial cells; actives raise or lower the signal
Summary of the method: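 ELISA quantified MIG after 24 h exposure of primary bronchial epithelial cultures, analysed in both directions relative to DMSO. Cytotoxicity tracked in parallel cultures by sulforhodamine B staining.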

[14] = read-out: Transforming growth factor beta 1 (TGFb1), TGFB1 (gene 7040); test: BSK_BE3C_TGFb1: BioMAP Diversity Plus: BE3C Assay for Transforming growth factor beta 1 (TGFb1) Biomarker Activity (AID 2283036); conditions: primary human bronchial epithelial cells; actives raise or lower the signal
Summary of the method: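 TGF-b1 measured via ELISA, 24 h after chemical dosing of human bronchial epithelial cells (BE3C). Overt cytotoxicity assessed in parallel by SRB (0.1%, TCA-fixed, 560 nm); analysis bidirectional relative to DMSO.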

[15] = read-out: Plasminogen activator inhibitor-1 (PAI1), SERPINE1 (gene 5054); test: BSK_BE3C_PAI1: BioMAP Diversity Plus: BE3C Assay for Plasminogen activator inhibitor-1 (PAI1) Biomarker Activity (AID 2283037); conditions: primary human bronchial epithelial cells; actives raise or lower the signal
Summary of the method: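 In this multiplexed primary-cell system, bronchial epithelial cells receive test chemical and are sampled at 24 h. PAI-1 is read by ELISA, with DMSO serving as negative control for bidirectional fitting.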

[16] = read-out: urokinase plasminogen activator (uPA), PLAU (gene 5328); test: BSK_BE3C_uPA: BioMAP Diversity Plus: BE3C Assay for urokinase plasminogen activator (uPA) Biomarker Activity (AID 2283038); conditions: primary human bronchial epithelial cells; actives raise or lower the signal
Summary of the method: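 ELISA read-out of uPA in human lung primary bronchial epithelial cultures, 24 h post-dosing. Gain or loss of signal fitted bidirectionally relative to DMSO baseline; cytotoxicity checked in parallel cultures via SRB total protein stain.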

[17] = read-out: Urokinase-type plasminogen activator receptor (uPAR), PLAUR (gene 5329); test: BSK_BE3C_uPAR: BioMAP Diversity Plus: BE3C Assay for Urokinase-type plasminogen activator receptor (uPAR) Biomarker Activity (AID 2283039); conditions: primary human bronchial epithelial cells; actives raise or lower the signal
Summary of the method: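 Chemically treated human bronchial epithelial cells (lung primary) are assayed for uPAR by ELISA after 24 h, with data fitted in both directions using DMSO as negative control.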

[18] = biological target: human Vitamin D Receptor (VDR), VDR (gene 7421) (UniProt P11473); test: ATG_VDR_TRANS: Attagene TRANS-FACTORIAL HepG2 Assay for human Vitamin D Receptor (VDR) (AID 2283022; active = hit-call score of the fitted dose curve at least 0.9, where 1 is the maximum)
Summary of the method: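 RT-PCR/capillary electrophoresis read-out of reporter mRNA induction in transiently transfected HepG2; 24 h dosing; chimeric NR-Gal4 (TRANS format); gain-of-signal fit against DMSO baseline.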

[19] = read-out: Pselectin, SELP (gene 6403); test: BSK_4H_Pselectin: BioMAP Diversity Plus: 4H Assay for Pselectin Biomarker Activity (AID 2283026); conditions: primary human endothelial cells (HUVEC); actives raise or lower the signal
Summary of the method: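 Bidirectional fits against DMSO gave the endpoint. Cells: primary human umbilical vein endothelium, chemical-treated for 24 h before ELISA detection of P-selectin.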

[20] = BSK_BE3C_SRB: Viability Assessment in the BioMAP Diversity Plus: BE3C Assay (AID 2283028); conditions: primary human bronchial epithelial cells
Summary of the method: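 Primary human bronchial epithelium; chemical dosing, 24 h; 10% TCA fix, 0.1% SRB stain, A560; bidirectional fit vs DMSO baseline.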

Measured: AC50

Chain of human Vitamin D Receptor (VDR), VDR (gene 7421) (P11473 whole entry, looked up, the tested form may be a part): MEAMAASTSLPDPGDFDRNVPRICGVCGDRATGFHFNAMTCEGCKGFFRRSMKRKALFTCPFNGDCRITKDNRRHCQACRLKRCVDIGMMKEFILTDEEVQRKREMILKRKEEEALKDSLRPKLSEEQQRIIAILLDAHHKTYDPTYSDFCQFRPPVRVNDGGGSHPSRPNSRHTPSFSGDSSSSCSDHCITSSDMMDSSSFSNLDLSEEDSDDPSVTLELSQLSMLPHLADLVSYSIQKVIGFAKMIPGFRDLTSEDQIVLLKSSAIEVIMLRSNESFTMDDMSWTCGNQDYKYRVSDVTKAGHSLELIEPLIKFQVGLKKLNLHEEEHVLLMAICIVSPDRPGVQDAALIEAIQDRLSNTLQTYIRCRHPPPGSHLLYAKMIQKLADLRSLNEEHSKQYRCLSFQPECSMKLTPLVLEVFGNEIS

Cc1cc(C)c(O)c(C(C)(C)C)c1
active: [1] 20 µM | [3] 30.1 µM | [4] 29 µM | [5] 14.9 µM | [6] 29.5 µM | [7] 33.9 µM | [8] 37.7 µM | [10] 29.5 µM | [11] 30.4 µM | [12] 31 µM | [13] 36 µM | [14] 29.8 µM | [15] 27.9 µM | [16] 28.7 µM | [17] 28.2 µM
inactive: [2] | [9]

OCC(O)CC(F)(F)C(F)(F)C(F)(F)C(F)(F)C(F)(F)C(F)(F)C(F)(F)C(F)(F)F (stereo unspecified)
inactive: [1] | [2] | [18] | [3] | [4] | [6] | [7] | [8] | [9] | [10] | [11] | [12] | [13] | [15] | [16] | [17]

CCOC(=O)CC(=O)C(F)(F)C(F)(F)F
inactive: [1] | [2] | [18] | [3] | [4] | [6] | [7] | [8] | [9] | [10] | [11] | [12] | [13] | [15] | [16] | [17]
active: [8] 15.1 µM

NS(=O)(=O)C(F)(F)C(F)(F)C(F)(F)C(F)(F)C(F)(F)C(F)(F)F
active: [3] 49.4 µM and 44.3 µM | [4] 30 µM and 33.2 µM | [6] 37.2 µM and 30 µM | [11] 30 µM | [12] 30 µM and 24.4 µM | [15] 7.32 µM | [17] 41.8 µM
inactive: [1] | [2] | [18] | [7] | [8] | [9] | [10] | [11] | [13] | [15] | [16] | [17]

Cc1ccc(S(=O)(=O)C(I)I)cc1
active: [1] 4.26 µM | [2] 3.75 µM | [3] 5.27 µM | [4] 11.4 µM | [5] 1.85 µM | [19] 1.87 µM | [6] 1.98 µM | [7] 4.78 µM | [8] 2.2 µM | [9] 1.87 µM | [10] 7 µM | [11] 2.19 µM | [12] 6.58 µM | [13] 11 µM | [14] 7.3 µM | [15] 5.39 µM | [16] 6.62 µM | [17] 6.81 µM

O=C1c2c(O)ccc(Nc3ccc(CCO)cc3)c2C(=O)c2c([N+](=O)[O-])ccc(O)c21
active: [2] 34.2 µM | [4] 2.47 µM | [5] 15.4 µM | [19] 20 µM | [6] 31.3 µM | [7] 10.7 µM | [8] 31.1 µM | [9] 34.8 µM | [10] 3.43 µM | [11] 26.6 µM | [12] 20 µM | [13] 20 µM
inactive: [1] | [3] | [14] | [15] | [16] | [17]

OCCCCC(F)(F)C(F)(F)C(F)(F)C(F)(F)F
inactive: [1] | [2] | [18] | [3] | [4] | [6] | [20] | [7] | [8] | [9] | [10] | [11] | [12] | [13] | [15] | [16] | [17]

O=C=Nc1cccc2c(N=C=O)cccc12
inactive: [1] | [2] | [3] | [4] | [5] | [19] | [6] | [20] | [7] | [8] | [9] | [10] | [11] | [12] | [13] | [14] | [15] | [16] | [17]
